{
  "source": "ChEMBL document CHEMBL3988442",
  "about": "“University of Dundee, Small-Polar-MMV Screening Library” (2021)",
  "note": "About 420 (0.61%) of roughly 69,000 compounds showed an effect of 50% or more. The list comes from a sample in which strong results are over-represented; it also holds similar structures and randomly drawn compounds.",
  "data": [
    {"molecular_target": "T1, Histidine--tRNA ligase (Leishmania infantum) (UniProt A4I591)", "T1 sequence (whole entry)": "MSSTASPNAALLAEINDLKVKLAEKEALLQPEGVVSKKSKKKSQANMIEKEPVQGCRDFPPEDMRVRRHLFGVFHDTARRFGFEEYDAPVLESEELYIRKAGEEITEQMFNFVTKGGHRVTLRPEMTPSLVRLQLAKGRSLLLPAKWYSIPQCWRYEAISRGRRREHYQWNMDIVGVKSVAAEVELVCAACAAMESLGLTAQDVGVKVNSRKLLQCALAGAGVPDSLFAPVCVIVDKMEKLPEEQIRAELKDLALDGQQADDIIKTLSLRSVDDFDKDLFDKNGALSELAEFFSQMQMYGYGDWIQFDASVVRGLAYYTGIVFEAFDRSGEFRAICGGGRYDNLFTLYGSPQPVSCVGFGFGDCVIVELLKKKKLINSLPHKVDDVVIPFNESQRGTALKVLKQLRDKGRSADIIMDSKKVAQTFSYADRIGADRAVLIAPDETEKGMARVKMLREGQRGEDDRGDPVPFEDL", "assay": "Leishmania infantum Histidine tRNA synthetase (LdHisRS)", "format": "functional", "set-up": "scale not given: in the data most compounds retested in dose-response had high values", "settings": "30 µM", "units": {"Percent Effect": "%"}, "values": [
      {"smiles": "Cc1nnc(NC(=O)NCc2ccc(N3CCNC(=O)C3)cc2)s1", "Percent Effect": 39.8},
      {"smiles": "Cc1cc(N2CCN(CC(=O)N(C)C)CC2)nc(-c2ccncc2)n1", "Percent Effect": 51.4},
      {"smiles": "COc1cc(C(=O)N2CCO[C@H]3[C@H](OCC4CC4)CC[C@@H]32)ccc1F", "Percent Effect": 12.1},
      {"smiles": "Cc1nnc(N2C[C@H](OCc3cccnc3)[C@H]3OCCC[C@H]32)s1", "Percent Effect": 24.3},
      {"smiles": "CC(=O)Cc1c(C)nn(-c2cncc(C(N)=O)c2)c1C", "Percent Effect": 16.5},
      {"smiles": "NC1CCN(C2CCN(c3ccc(-c4ccco4)cc3)CC2)CC1", "Percent Effect": 54.8},
      {"smiles": "O=C(N1CCOCC1)[C@@]12CCO[C@@H]1CCN(CC1CCCCC1)C2", "Percent Effect": -3.88},
      {"smiles": "CCOCC(O)CNc1cncc(Br)c1", "note": "(stereo not given)", "Percent Effect": 46.6},
      {"smiles": "O=C1CC(c2ccc(O)cc2)c2sc(C(=O)O)c(-c3ccccc3)c2N1", "note": "(stereo not given)", "Percent Effect": 20.8},
      {"smiles": "Cc1cccnc1[C@H](C)Nc1nc(-c2cccnc2)nc2c1CNC2", "Percent Effect": 54.3},
      {"smiles": "Cc1cccc(C(=O)N2C[C@@H]3CCN(c4cccnc4)C[C@@H]3C2)c1", "Percent Effect": 6.57},
      {"smiles": "Cc1ncsc1CN1C[C@@H]2CCCO[C@@H]2[C@H](N(C)C(C)C)C1", "Percent Effect": 14},
      {"smiles": "CN(Cc1cncnc1)[C@@H]1CN(C(=O)c2ccco2)[C@@H]2CCCO[C@H]12", "Percent Effect": 17.3},
      {"smiles": "CCC(=O)Nc1cc(Br)cnc1OCC(F)(F)F", "Percent Effect": 14},
      {"smiles": "Cc1nc(-c2ccoc2)n(CC(=O)N(C)CC(C)C)c1C", "Percent Effect": 15.8},
      {"smiles": "Cc1ccn(C)c(=O)c1NC(=O)N(C)Cc1cccc(OC(C)C)c1", "Percent Effect": 77.5},
      {"smiles": "Cc1cccc(Cl)c1NC(=O)Cn1cc(C(=O)O)ccc1=O", "Percent Effect": 18.3},
      {"smiles": "Cc1cccc(CN2C(=O)CC[C@@H]3[C@H]2CCN3Cc2ccc(C)s2)n1", "Percent Effect": 8.03},
      {"smiles": "O=C1[C@@H]2CCN(Cc3ccoc3)C[C@@H]2OCCN1c1ccccc1", "Percent Effect": 9.49},
      {"smiles": "CCc1cc(N2CCSCC2)n2nc(C)c(C)c2n1", "Percent Effect": -0.971},
      {"smiles": "Cc1oncc1C(=O)N1CC[C@H]2C[C@H](c3ccncn3)O[C@@H]2C1", "Percent Effect": 7.27},
      {"smiles": "Cc1cccc(CN2C(=O)CC[C@@H]3[C@H]2CCN3Cc2cccnc2)n1", "Percent Effect": 29.4},
      {"smiles": "CCCn1nc2c(cc1=O)CN(Cc1cc(C)on1)CC2", "Percent Effect": 55.8},
      {"smiles": "Cc1nccn1CCCn1cncc1-c1ccc2c(c1)CCC(C)N2C", "note": "(stereo not given)", "Percent Effect": 83.2},
      {"smiles": "CCc1ccc2c(C3CN(C(C)=O)C3)ncn2c1", "Percent Effect": 17.6},
      {"smiles": "COc1ccc(NC(=O)N(C)Cc2ccco2)cn1", "Percent Effect": 16},
      {"smiles": "Cc1cccc(CN2C[C@H]3OC(=O)N(CCCN4CCOCC4)[C@H]3C2)n1", "Percent Effect": 22.3},
      {"smiles": "CNc1cc2c(nn1)CCN(C(=O)c1ccoc1)C2", "Percent Effect": 10.7},
      {"smiles": "CCS(=O)(=O)c1ccc(N2CCC(N)CC2)cc1", "Percent Effect": 11.6},
      {"smiles": "CC(=O)N1CCO[C@@H]2CN(S(=O)(=O)c3cccs3)CC[C@@H]2C1", "Percent Effect": 5.66},
      {"smiles": "CN(C)S(=O)(=O)N1CC[C@]2(O)CCN(c3cc(C#N)ccn3)C[C@@H]2C1", "Percent Effect": 15.7},
      {"smiles": "COC(=O)c1ccc(OC)c(Cn2cc(N)cn2)c1", "Percent Effect": 50.6},
      {"smiles": "CN(C[C@@H]1CCC[C@@H]2CN(c3ncccn3)C[C@@H]21)C1CC1", "Percent Effect": 23.3},
      {"smiles": "CC(CCc1ccccc1F)C(=O)NS(=O)(=O)N(C)C(C)C", "note": "(stereo not given)", "Percent Effect": 19.5},
      {"smiles": "CC(C)Cc1ccc(S(=O)(=O)Nc2ccc(=O)n(C)c2)cc1", "Percent Effect": 91}
    ]}
  ]
}
